Data on 96 compounds can be found in PubChem BioAssay AID1851 (National Center for Advancing Translational Sciences (NCATS), 2009).

For orientation: AC50 means the midpoint of the concentration-response curve, whichever way the signal moves.

Values joined by “and” are separate entries in the source; they are usually repeats but may differ in a detail not shown here. Identical values can stand only once. Hit rate of the full screen: of about 16,000 compounds, about 2,600 (16%) were called active. About 20% were inconclusive and are not listed. Calls follow the shape of the dose curve; as a rule, active = well fitted curve in the direction sought with a large enough effect; inconclusive = small, poorly fitted or top-dose-only effect, or effect the other way; inactive = no such curve, though single readings can be large or run the other way. Not all results are given here. The source holds several records for some structures; these can differ, active in one and inactive in another.
% is scaled to controls: 0 for no effect and ±100 for the full control effect.

Cytochrome P450 2D6 (Homo sapiens), sequence (P10635 whole entry, looked up): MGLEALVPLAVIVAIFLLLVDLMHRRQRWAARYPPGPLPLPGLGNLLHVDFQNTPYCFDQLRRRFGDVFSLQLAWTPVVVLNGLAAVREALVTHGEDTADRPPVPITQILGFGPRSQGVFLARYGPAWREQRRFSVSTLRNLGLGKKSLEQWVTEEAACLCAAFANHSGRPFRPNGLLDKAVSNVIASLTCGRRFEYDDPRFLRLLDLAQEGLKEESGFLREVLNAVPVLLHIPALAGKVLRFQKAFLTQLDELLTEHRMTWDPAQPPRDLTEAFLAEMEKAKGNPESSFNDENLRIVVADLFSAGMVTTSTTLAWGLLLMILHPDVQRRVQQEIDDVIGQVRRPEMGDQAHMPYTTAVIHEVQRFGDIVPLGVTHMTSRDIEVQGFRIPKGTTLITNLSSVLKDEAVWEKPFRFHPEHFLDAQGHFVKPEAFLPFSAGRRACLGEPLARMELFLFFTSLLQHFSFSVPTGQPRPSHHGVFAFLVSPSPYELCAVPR

The assay concerns the target Cytochrome P450 2D6 (Homo sapiens) (UniProt P10635). Kind of assay: Cytochrome panel assay with activity outcomes. The settings on record: recombinant CYP, pro-luciferin dealkylation, luminescence, p450-cyp2d6; series mostly up to 57.1 µM.
`CNC(=O)NC(=O)CSc1nnc(-c2ccco2)n1Cc1ccccc1`: the AC50 entry is “inactive”.
The same measure, in the same setting: as for `CCOc1ccc2nc(N3CCCCCC3)sc2c1`, the figure is 1 µM (active); as for `CN1CCN(c2ncc3nc(-c4cc(F)cc(F)c4)c(=O)n(CCc4ccccc4)c3n2)CC1`, “inactive”; as for `Cc1ccc(C)c(S(=O)(=O)NC(C)C(=O)Nc2ccc(-c3nc4ccccc4s3)cc2)c1` (stereo unspecified), “inactive”.
The same measure, in the same setting: as for `CCOc1cc(NC(=S)Nc2ccccc2)c(OCC)cc1NC(=O)c1ccc(OC)cc1`, the entry is “inactive”; as for `C=CCOc1cccc(/C=N/NC(=O)C(=O)NCc2ccco2)c1`, “inactive”.
Turning to `CCc1cc2c(NCCO)ncnc2s1`, the AC50 result is “inactive”.
Same read-out and setting: as for `COc1cccc(-c2cc(NCc3ccccc3OC)ncn2)c1`, the figure is 15.8 µM (active); as for `COC(=O)C(NS(=O)(=O)c1ccc(NC(C)=O)cc1)C(C)C` (stereo unspecified), “inactive”.
Same read-out and setting: as for `CC(C)C(=O)Nc1ccc(NC(=O)c2cccnc2)cn1`, the entry is “inactive”; as for `CCCC[C@@H]1C[C@H]1C(NC(=O)c1cccs1)c1ccc(C(F)(F)F)cc1` (stereo partly specified), “inactive”; as for `Cc1nc(SCC(=O)c2ccc(F)cc2)c([N+](=O)[O-])[nH]1`, 10 µM (active).
Same read-out and setting: as for `COCCn1c(=O)c(-c2ccccc2)nc2cnc(Nc3ccccc3)nc21`, the entry is “inactive”; as for `Clc1ccccc1-c1ccc2ncnc(N3CCNCC3)c2c1`, “inactive”; as for `CN(CCCNC(=O)C1CCN(S(=O)(=O)c2cccc3nsnc23)CC1)Cc1ccccc1`, 5.01 µM (active).
As for `O=C(CCS(=O)(=O)c1cccs1)N1CCN(c2ccc(F)cc2)CC1`, the concentration at half-maximal activity (AC50) is 20 µM (active).
Regarding `C[C@]12CC3CC(N)(C1)C[C@@](C)(C3)C2`, the half-maximal activity concentration (AC50) result is “inactive and 316 nM (active)”.
The same measure, in the same setting: as for `CN1CCN(c2ncc3nc(-c4cccs4)c(=O)n(CCc4ccccc4)c3n2)CC1`, the entry is “inactive”; as for `COc1cccc(OCCCOc2ccccc2C(C)C)c1`, “inactive”.
As to `CN(C)c1ncc2nc(-c3ccc(F)cc3)c(=O)n(Cc3cccs3)c2n1`, the AC50 entry was “inactive”.
On the same count and under the same terms, as for `Cc1cc(-c2cccs2)nc(-n2cccc2)n1`, the figure is 14.1 µM (active).
The same measure, in the same setting: as for `COc1ccc2[nH]cc(C=O)c2c1`, the entry is “inactive”.
On the same count and under the same terms, as for `CC(=O)N[C@@H](CC(=O)O)C(=O)O`, the entry is “inactive”.
Regarding `CN[C@]1(C)[C@H]2CC[C@@H](C2)C1(C)C`, the activity, negative = inhibition was -10% [at 25.6 µM] (inactive).
`Cc1cccc(NC(=O)Cn2c(=O)n3nc(CCn4nc(C)cc4C)nc3c3ccccc32)c1`: the AC50 was 14.1 µM (active).
For `Cc1ccc2nc(CC(=O)c3ccc4ccccc4c3)c(=O)[nH]c2c1`, the activity, negative = inhibition was -4.59% [at 11.4 µM] (inactive).
As to `O=C(c1cc(C(F)(F)F)cc(C(F)(F)F)c1)N1CCC2(CCN(Cc3ccccc3)CC2)CC1`, the AC50 entry was “inactive”.
On the same count and under the same terms, as for `CCOc1ccccc1NC(=O)CSc1nnc(-c2cnccn2)n1C`, the figure is 12.6 µM (active); as for `Cc1ccc(N=Nc2c(N)n(-c3ccccc3)[nH]c2=O)cc1`, “inactive”; as for `CC(=O)OC[C@H]1O[C@@H](O/N=C\[C@@H](C)[C@H](OCc2ccccc2)C(C)C)[C@H](OC(C)=O)[C@@H](OC(C)=O)[C@H]1OC(C)=O`, 3.98 µM (active).
On the same count and under the same terms, as for `CCC(C)NC(=O)c1c(C)cc(=O)oc1C` (stereo unspecified), the entry is “inactive”; as for `COCCCN1C(=O)C(=O)/C(=C(/O)c2ccc(OC(C)C)c(C)c2)C1c1ccncc1` (stereo unspecified), “inactive”; as for `O=C(c1ccc2c(c1)N(Cc1ccc(F)cc1)C(=O)CS2)N1CCOCC1`, “inactive”.
For the compound `O=C(O)c1cc(=O)c2c(OCC(O)COc3cccc4oc(C(=O)O)cc(=O)c34)cccc2o1`, the AC50 entry is “inactive”.
Still for that read-out and setting: as for `CC(C)(C)Nc1nc(N2CCCC2)nc(N2CCCC2)n1`, the figure is 3.55 µM (active); as for `CN1CCN(CCC=C2c3ccccc3Sc3ccc(S(=O)(=O)N(C)C)cc32)CC1`, 31.6 µM (active).
Same read-out and setting: as for `O=C(C1CCN(S(=O)(=O)N2CCOCC2)CC1)N1CCN(Cc2ccccc2)CC1`, the entry is “inactive”; as for `COC(=O)C1CCN(c2cc(=O)n(C3CCCCC3)c(=O)[nH]2)CC1`, “inactive”; as for `Cc1cc(S(=O)(=O)NCCN(C)C)c(C)s1`, “inactive”.
Same read-out and setting: as for `CSc1nc(-c2ccc(C)cc2)nc(C(Cl)Cl)n1`, the entry is “inactive”; as for `COC(=O)c1ccc(Cl)c(NC(=O)c2ccc(-c3ccccc3)cc2)c1`, “inactive”; as for `S=C(S)O[C@@H]1C[C@@H]2C[C@H]1[C@@H]1CCC[C@H]21`, “inactive”.
As to `Oc1cc(O)c2c(c1)O[C@@H](c1ccc(O)c(O)c1)[C@H](O[C@@]1(c3cc(O)c(O)c(O)c3)Oc3cc(O)cc(O)c3[C@H](O)[C@@H]1O)C2`, the activity, negative = inhibition is -0.664% [at 11.4 µM] (inactive).
As for `Cc1ncc(CSC(=N)N)n1Cc1ccccc1`, the activity, negative = inhibition is -11.5% [at 11.4 µM] (inactive).
With `Cc1cc(OC(=O)c2ccccc2Cl)cc(=O)n1C`, the AC50 entry is “inactive”.
Still for that read-out and setting: as for `COc1ccc2c(c1OC)C(=O)N(C(C)C(=O)O)C2=O` (stereo unspecified), the entry is “inactive”; as for `COC1(OC)N=C(NC(=O)Nc2ccccc2)C2(C#N)C(c3ccccc3)C12C#N` (stereo unspecified), “inactive”; as for `Cc1ccc(S(=O)(=O)N2CCN(Cc3ccccc3C(F)(F)F)CC2)cc1`, 10 µM (active).
Still for that read-out and setting: as for `O=C(c1coc(=O)c2ccccc12)N1CCN(Cc2ccccc2)CC1`, the entry is “inactive”.
Same read-out and setting: as for `Cn1ncc([N+](=O)[O-])c1C(=O)N1CCOCC1`, the entry is “inactive”; as for `Cc1cc(OC(=O)c2cc(F)c(F)cc2Cl)nc(C)n1`, “inactive”; as for `O=C(NCCO[N+](=O)[O-])c1cccnc1`, “inactive”.
`COc1ccccc1Nc1nc(-c2sc(NC(=O)c3ccc([N+](=O)[O-])cc3)nc2C)cs1`: the AC50 result was “inactive”.
The same measure, in the same setting: as for `O=c1[nH]c(=O)c2nc3ccccc3nc2[nH]1`, the entry is “inactive”.
Turning to `Cc1ccccc1-c1cncnc1NCc1cccs1`, the AC50 is 12.6 µM (active).
Still for that read-out and setting: as for `COc1ccc(NC(=O)N2CC3(CCN(S(=O)(=O)c4ccccc4)CC3)C2)cc1`, the entry is “inactive”; as for `CCC(C)n1c(NC(=O)c2ccccc2)c(C#N)c2nc3ccccc3nc21` (stereo unspecified), “inactive”.
Still for that read-out and setting: as for `Cc1cccn2c(/C=N/OCc3cccc(F)c3)c(-c3ccc(Cl)cc3)nc12`, the entry is “inactive”; as for `CC(=O)c1ccc(-n2nnnc2SCC(=O)Nc2cccc(NC(=O)c3ccco3)c2)cc1`, “inactive”.
On the same count and under the same terms, as for `O=S(=O)(c1ccc(F)cc1)N1CC2CCCN2c2ccc(C(F)(F)F)cc21` (stereo unspecified), the entry is “inactive”; as for `CC(C)NC(=O)c1ccc(-c2cccc(C(F)(F)F)c2)o1`, “inactive”; as for `CC(C)(C)c1ccc(OCC(=O)N/N=C/c2cc(Br)ccc2OC(=O)c2ccco2)cc1`, “inactive”.
`Cc1ccc(NC(=O)CCC(=O)NNS(=O)(=O)c2ccccc2)c(C)c1`: the AC50 result was “inactive”.
Take `Cc1nn(C)c(Oc2cccc(Cl)c2)c1C=O`: the AC50 result was “inactive”.
On the same count and under the same terms, as for `O=C(Nc1cccc(C(F)(F)F)c1)N(Cc1ccc(Cl)cc1)CC(O)C(F)(F)F` (stereo unspecified), the figure is 15.8 µM (active); as for `C=CCN=C1CC(C)(C)CC(=O)/C1=C(\O)c1ccccc1`, “inactive”; as for `C[n+]1cccc(CNC(=O)/C=N/O)c1`, “inactive”.
`N/N=C1/CC(=O)NC(=O)N1`: the activity, negative = inhibition was -6.83% [at 11.4 µM] (inactive).
As for `CCOC(=O)N1CCN(C(=O)CNS(=O)(=O)c2cccs2)CC1`, the AC50 entry is “inactive”.
Same read-out and setting: as for `O=C(Nc1cc2ccccc2oc1=O)C1CCCCC1`, the entry is “inactive”; as for `O=C(Nc1cc(C(=O)Nc2ccc(S(=O)(=O)O)cc2S(=O)(=O)O)cc(C(=O)Nc2ccc(S(=O)(=O)O)cc2S(=O)(=O)O)c1)Nc1cc(C(=O)Nc2ccc(S(=O)(=O)O)cc2S(=O)(=O)O)cc(C(=O)Nc2ccc(S(=O)(=O)O)cc2S(=O)(=O)O)c1`, “inactive”.
The same measure, in the same setting: as for `O=C(CCS(=O)(=O)c1cccc2nsnc12)NC1CCCCC1`, the entry is “inactive”; as for `COCC(=O)N1CCC2(CC1)CN(C(c1ccccc1)c1ccccc1)C2`, 2.51 µM (active); as for `OCCNc1nc2ccccc2[nH]1`, “inactive”.
The same measure, in the same setting: as for `COc1cccc(-c2cncnc2NCCc2cnc[nH]2)c1`, the figure is 7.94 µM (active); as for `COc1ccc([N+](=O)[O-])cc1COc1ccc2c(-c3ccccc3)cc(=O)oc2c1`, “inactive”.
For `O=C(NC1(C(F)(F)F)C(=O)Nc2c1c(=O)[nH]c(=O)n2-c1ccc(F)cc1)c1cccnc1` (stereo unspecified), the AC50 result was “inactive”.
On the same count and under the same terms, as for `Cc1cc(C(F)F)n2nc(C(=O)Nc3sc4c(c3C#N)CCC(C)C4)nc2n1` (stereo unspecified), the entry is “inactive”.
On to `O=C(O)CN=C1NC2(CCCC2)Cc2ccccc21`, for which the AC50 entry is “inactive”.
For the compound `CCCCN(CC)Cc1ccc(CNC(=O)Nc2ccc(OC)cc2OC)o1`, the half-maximal activity concentration (AC50) was 0.501 µM (active).
The same measure, in the same setting: as for `CC1Cc2ccccc2N1C(=O)C1CCCCN1S(=O)(=O)c1ccccc1` (stereo unspecified), the entry is “inactive”.
On to `CCN1CCN(C(=O)CCc2nc3ccccc3c(=O)[nH]2)CC1`, for which the AC50 entry was “inactive”.
Still for that read-out and setting: as for `Cc1ccccc1NC(=S)NC(=O)c1cc(-c2ccccc2)nc2ccccc12`, the entry is “inactive”; as for `O=C(COc1ccccc1-c1ccccc1)N/N=C/c1cccc2ccccc12`, “inactive”.
`c1ccc(C2=NN[C@@H]3c4ccccc4-c4ccccc4N3C2)cc1`: the activity, negative = inhibition is -17.6% [at 11.4 µM] (inactive).
On to `C=CC(=O)NC(NC(=O)C=C)c1ccc(Br)cc1`, for which the AC50 result was “inactive”.
Same read-out and setting: as for `Cc1cccc(N(NC(=O)C(C)(C)O)C(=O)c2ccccc2)c1`, the entry is “inactive”; as for `O=C(NCCCn1ccnc1)Nc1ccc(Cl)cc1`, 1.58 µM (active); as for `N#CCCn1c(=O)c(-c2ccc(Cl)cc2)nc2cnc(Oc3cccc(Cl)c3)nc21`, “inactive”.
The same measure, in the same setting: as for `COC(=O)[C@@]1(Cc2ccccc2)[C@H]2c3cc(C(=O)N4CCCC4)n(Cc4cccc5ccccc45)c3C[C@H]2CN1C(=O)c1ccccc1`, the entry is “inactive”; as for `N#C/C(=C\c1ccc(O)c(O)c1)C(=O)NCCCc1ccccc1`, 31.6 µM (active).
On the same count and under the same terms, as for `COc1ccc(-n2ccnc2SCC(=O)Nc2ccc(OC)cc2OC)cc1`, the entry is “inactive”; as for `CC(C)=CCc1c(C)nc2ccccc2c1C(=O)O`, “inactive”.
For `O=C(Nc1ccccc1[N+](=O)[O-])C1C(c2ccccc2)=C1c1ccccc1`, the AC50 result is “inactive”.
On the same count and under the same terms, as for `O=C(c1ccc2c(=O)n(Cc3ccco3)c(=S)[nH]c2c1)N1CCN(c2ccccc2)CC1`, the entry is “inactive”.
Take `COc1ccc(C(=O)N2CCC3(CCN(Cc4ccc(C#N)cc4)CC3)CC2)cc1`: the AC50 entry is “inactive”.
